Measurements as given in ChEMBL document CHEMBL3988442, “University of Dundee, Small-Polar-MMV Screening Library” (2021).

The compounds below were run against AMP-activated protein kinase, AMPK (Homo sapiens) (UniProt P54646+O43741+P54619+Q9UGJ0+Q9Y478+Q13131+Q9UGI9) (assay: AMP-dependent Kinase enzyme assay. An in vitro enzyme assay that detects ADP turnover that is directly proportional to AMPK activity. This uses naive AMPK that is activated during the assay with MK-8722). Settings: 30 µM.
Type: functional
Design: scale not given: direction of the effect not stated beside the values
In the case of `CC(C)[C@@H]1CN(C(=O)CN(C)Cc2ccccc2)C[C@H]1C(=O)O`, the Percent Effect is reported as 2.94%. `CN(C)c1ccc(C(=O)Nc2cnn(Cc3ccccn3)c2)cc1` gave a Percent Effect of -1.9%. With `CCCNC(=O)c1cnc2n1CCCC2` the Percent Effect was 0.00547%. Compound `COc1ccccc1OC1CCN(C(=O)c2cnc(C)s2)CC1` has a Percent Effect of 3.19%. `Cn1cnc(S(=O)(=O)N2CCCC2c2ccnc3nccn23)c1` (stereo not given) was tested, and the Percent Effect was 0.76%. Work on `Cc1cnc(C(=O)NCC2CCOc3ccccc3C2)cn1` (stereo not given) yielded a Percent Effect of -2.4%. `Cc1cc(C(=O)Nc2ccc(OCCN3CCN(C)CC3)cc2)[nH]n1` gave a Percent Effect of 14.7%. `COC(=O)C1CN(Cc2cc(F)ccc2Br)CCO1` (stereo not given) gave a Percent Effect of -6.48%. `Cc1ccc(OCC(=O)N2CCOCC(O)(CN3CCCC3)C2)cc1C` (stereo not given) gave a Percent Effect of 8.56%. `O=C1CN(Cc2cn(CC3CCCN(C4CCSCC4)C3)nn2)CCN1` (stereo not given) showed a Percent Effect of -8.48%. `CC(C)c1nc(CN2CCN(C(=O)OC(C)(C)C)C(C)C2)no1` (stereo not given) was tested, and the Percent Effect was 1.33%. `CC(=O)Nc1ccc(CNC(=O)CNCc2nnc(C)o2)cc1` gave a Percent Effect of -8.94%. In the case of `CCCS(=O)(=O)N1CCC(c2ccc(OC)cc2)CC1`, the Percent Effect is reported as 2.67%. `Cc1ccc(S(=O)(=O)N(CC2CCOC2)C2CC2)cc1N(C)C` (stereo not given) showed a Percent Effect of -15%. `NC(=O)c1ccc(CNC(=O)NCc2cc[nH]n2)cc1` gave a Percent Effect of -5.62%. With `Cc1noc(-c2ccc(N(C)Cc3nccs3)nc2)n1` the Percent Effect was 5.7%. In the case of `Cc1ccc(S(C)(=O)=O)cc1NCC(=O)NCCC1=CCCCC1`, the Percent Effect is reported as 0.0953%. Work on `CCCS(=O)(=O)N1CCN(CCCO)CC1` yielded a Percent Effect of 89.9%. Work on `CN(C)c1nc(N)nc(CN2CCC(c3ccccc3)CC2)n1` yielded a Percent Effect of -6.86%. `Fc1ccc(N2CCN(CCCc3cn[nH]c3)CC2)cc1` was tested, and the Percent Effect was 3.93%. Work on `CN(Cc1nc(CS(C)(=O)=O)no1)c1ccccc1` yielded a Percent Effect of 0.0849%. For `CC1(C)CN(c2cc(C3CC3)ncn2)C[C@]1(C)O`, the Percent Effect was 30.7%. For `CC(Oc1cccc(Cl)c1)C(=O)Nc1cnn(CC(=O)NC2CC2)c1` (stereo not given), the Percent Effect was 1.4%. `CN(C)Cc1cnn(-c2ccccc2C(=O)NCCC2CCCN2C)c1` (stereo not given) showed a Percent Effect of 5.44%. For `Cc1ccccc1CC(=O)NCc1cnc(CC2CCN(C)CC2)cn1`, the Percent Effect was 4.22%. In the case of `COc1c(C)cnc(CN2CCCC2c2noc(C)n2)c1C` (stereo not given), the Percent Effect is reported as -12%. In the case of `Nc1nc(O)cc(N2CCC(c3cc(Cc4ccccc4)n[nH]3)CC2)n1`, the Percent Effect is reported as -82.1%. With `Cc1cc(C)c(CNc2cnn(CC(O)CN(C)C)c2)c(C)c1` (stereo not given) the Percent Effect was -45.6%. With `CCC(C(=O)N(Cc1ccccc1OC)C1CC1)n1cccn1` (stereo not given) the Percent Effect was 0.528%. Work on `CCOCCOC(C)C(=O)Nc1nccn1Cc1ccccc1` (stereo not given) yielded a Percent Effect of -2.1%. Compound `COCc1ccccc1NC(=O)CCNC(=O)c1ccoc1` has a Percent Effect of -3.07%. `CNc1ccc(C2CN(c3nc(C)cc(C)n3)CCO2)nc1` (stereo not given) gave a Percent Effect of 18%. `CC(C)Oc1cccc(CN(C)C(=O)Nc2cccn(C)c2=O)c1` showed a Percent Effect of -63%. For `Cc1ccc(C(=O)N2[C@@H]3CC[C@H]2CN(C)C(=O)C3)c(=O)[nH]1`, the Percent Effect was 8.78%. In the case of `NC(=O)C(NC1CCN(CC2CCCCC2)CC1)c1ccccc1` (stereo not given), the Percent Effect is reported as 0.144%. With `O=C(NCCCn1ccnc1)C1COCC(=O)N1Cc1ccccc1` (stereo not given) the Percent Effect was 3.38%. With `NC(=O)c1csc(N2C[C@@H](CN3CCC(O)CC3)[C@@H](CO)C2)n1` the Percent Effect was -1.72%. `COc1ccc(C(C)NCCc2ccc(NC(C)=O)cc2)cc1F` (stereo not given) gave a Percent Effect of 5.54%. In the case of `N#CC1COCCN1C(=O)c1cccc2cc[nH]c12` (stereo not given), the Percent Effect is reported as 5.13%. Compound `COC(=O)c1ccc(CCn2cnc(C#N)n2)cc1` has a Percent Effect of -2.56%.
